Source: PubChem BioAssay AID1845227 (National Center for Advancing Translational Sciences (NCATS), 2023)
Results filed as inconclusive are left out. Calls follow the shape of the dose curve; as a rule, active = well fitted inhibition curve with a large enough effect; inconclusive = small, poorly fitted or top-dose-only effect; inactive = no such curve, though single readings can be large or run the other way.

Target: Luciferin 4-monooxygenase (Photinus pyralis) (UniProt P08659)
Assay: Confirmatory firefly luciferase (FLuc) qHTS assay for identification of artifact compounds;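 also: 0% = DMSO and -100% = no enzyme control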
Settings: purified FLuc enzyme, luminescence, 5 min; series mostly up to 38.9 µM; activity change, negative = inhibition: at the top concentration
Summary of the method: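 Compounds were preincubated 15 min at room temperature with 10 uM D-luciferin and 10 uM ATP in Tris acetate pH 7.6. 10 nM Photinus pyralis luciferase was then added, and luminescence was read after 5 min.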

Activity change, negative = inhibition, inactive:
COc1ccc(C2N(Cc3ccccc3)C(=O)c3ccccc3N2C)cc1COc1ccc(NC(C)=O)cc1 (centres undefined) -3.87%, Cc1cn(C)c(CC(=O)N2CCN(c3ccccc3F)CC2)c1C(=O)O 3.91%, Cc1ccc(CNS(=O)(=O)c2ccc(-c3cc(C(F)(F)F)on3)s2)cc1 0.85%, O=C(Nc1ccc(Br)cc1)c1cc(-c2cccs2)nc2ccccc12 -3.02%, O=c1cc(-c2ccc(O)cc2)oc2cc(O[C@H]3OC(CO)C(O)C(O)C3O)cc(O)c12 (some centres undefined) 8.38%, COc1ccc(Cn2c(CNS(=O)(=O)c3ccc(Cl)s3)nc3cccnc32)cc1 3.97%, CCCNC(=O)c1ccccc1NC(=O)c1nsc2ccccc12 -7.64%, O=C(O)C1CC2CCCCC2N1C(=O)c1ccc(Cl)cc1 (centres undefined) 4.1%, Cc1cccc(CSc2nc3cc(C(=O)NC4CCCC4)ccc3c(=O)n2Cc2ccccc2)c1 5.47%, O=C(/C=C/c1ccc(O)c(O)c1)c1ccc(O[C@@H]2O[C@H](CO)[C@@H](O)[C@H](O)[C@H]2O)c(O)c1O -6.71%, COc1ccc(OC)c(NC(=O)CC(=O)Nc2ccc3nc4n(c(=O)c3c2)CCCCC4)c1 20.1%, CCOc1ccc2c(c1)C(C)=CC(C)(C)N2 -8.2%, Cc1ccc(-c2nc(S(=O)(=O)c3ccc(C)cc3)c(N3CCCCC3)o2)cc1 -2.08%, O=C(Nc1ccccc1-c1nc2ccccc2s1)c1cc(Cl)cc(Cl)c1 -0.169%, CCCCCCCCCCCCCCCC(=O)N[C@@H](COP(=O)(O)O)C(=O)O 3.09%, O=C(Nc1nnc(-c2ccncc2)s1)Nc1cccc2ccccc12 11.8%, Cc1c(C(=O)N(C)C)sc2c1c(=O)n(-c1ccc(Cl)cc1)c(=O)n2Cc1ccccc1F -4.76%, COc1ccc(-c2c3c(=O)n(C)c(=O)n(C)c3c3n2-c2ccccc2NC3c2ccccc2OC)cc1 (centres undefined) -5.6%, CCOc1ccc(OCC(=O)NCCS(=O)(=O)N2CCN(c3cccc(Cl)c3)CC2)cc1 0.265%, O=C(Nc1nnc(-c2ccccc2)s1)c1ccc(S(=O)(=O)N2CCCC2)cc1 -2.64%, Cc1c(Cl)cccc1NC(=O)c1cccc(NC(=O)N2CCSc3ncccc32)c1 5.82%, COc1ccc(NC(=O)Cc2noc3ccc(C)cc23)cc1Cl -5.66%, COc1cccc(-c2nnc(Nc3nc4c(OC)cccc4s3)o2)c1 -4.56%, Cc1ccc(-n2nnnc2CNC(=O)C(C)C)cc1C 5.51%, CCC(=O)N1CCCc2cc(S(=O)(=O)N3CCC(C(=O)Nc4ccccc4CC)CC3)ccc21 3.23%, COc1ccc(CNC(=O)c2ccc(NC(=O)N3CCCCc4ccccc43)cc2)cc1 1.81%, CCOc1ccc(N=C(C)Nc2ccc(OCC)cc2)cc1 -1.18%, Cc1nnc(NC(=O)c2nc(S(=O)(=O)Cc3ccccc3)ncc2Cl)s1 2.84%, COC(=O)c1scc(-c2ccc(C)cc2)c1S(=O)(=O)Nc1ccc(NC(C)=O)cc1 1.57%, O=C(NCc1ccccc1)c1cnc2sc(N3CCCC3)nn2c1=O 5.84%, O=C(O)Cc1cc(F)c(S(=O)(=O)N2CCN(S(=O)(=O)c3ccc4c(c3)OCCO4)CC2)cc1F -5.63%, COc1ccc(CCNC(=O)c2c(C)oc3ncn(C)c(=O)c23)c(OC)c1 6.96%, COC(=O)c1scc(-c2ccc(C)cc2)c1S(=O)(=O)N1CCN(c2ccc(C(C)=O)cc2)CC1 14.9%, CCCCNS(=O)(=O)c1ccc2nc(-c3cccnc3)cc(C(=O)NCCC)c2c1 -2.26%
